Here are results for 6 molecules from PubChem BioAssay.

Active and inactive are the calls of the source.

For assay [1], the system named is Plasmodium falciparum Sir2 (PF13_0152, Sir2A). As to the kind of experiment: Plasmodium falciparum Sir2A binding compounds – biochemical, small-molecule microarray, 635 nm fluorescence, primary screen (AID 1098).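 Further: score merges spot fluorescence intensity with its signal-to-noise ratio.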 The following applies: fluorescence 635 nm, higher = more signal.
The nature of assay [2]: probe aDKK1 binding to arrayed compounds – biochemical, biotinylated probe, 635/667 nm fluorescence, primary screen (AID 1099).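 Further: score merges 667nm spot fluorescence with signal to noise across triplicate slides.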 As to conditions: small-molecule microarray, higher = more signal.
Assay [3] in a line: probe aCHRDL2 binding to arrayed compounds – biochemical, biotinylated probe, 635/667 nm fluorescence, primary screen (AID 1100). The following applies: small-molecule microarray, higher = more signal.
A short description of assay [4]: change in splice reporter luminescence, either direction, cell-based, HEK293, spliceosome inhibition project, primary screen (AID 1101).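 Further: HEK293 cells carrying a splicing-competent luciferase reporter gene; test concentration not given here.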 As to conditions: HEK293 splicing luciferase reporter, 24 h, higher = more signal, called active from +8 up or from −8 down. For orientation: In a reporter assay the amount or activity of a reporter protein is the signal.
In assay [5] the target is Fibroblast growth factor 10 (Homo sapiens) (UniProt O15520). The assay can be described thus: compounds binding fibroblast growth factor 10 – biochemical, small-molecule microarray, 635 nm fluorescence, primary screen (AID 1102). The following applies: FGF10 binding, fluorescence 635 nm, higher = more signal.
Assay [6] concerns glycogen synthase kinase-3 (GSK3A per assay name; protocol says GSK3B). The assay can be described thus: compounds binding glycogen synthase kinase-3 – biochemical, small-molecule microarray, 635 nm fluorescence, GSK3A, primary screen (AID 1103). Further: the record names both GSK3A and GSK3B. The following applies: fluorescence 635 nm, higher = more signal.
Assay [7] concerns the target Epidermal growth factor receptor (Homo sapiens) (UniProt P00533). The assay can be described thus: compounds binding epidermal growth factor receptor – biochemical, small-molecule microarray, 635 nm fluorescence, primary screen (AID 1104).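 Further: score merges 667 nm emission intensity with spot signal to noise over triplicate slides.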 The following applies: EGFR binding, higher = more signal.
Assay [8] has as its target Follistatin-related protein 3 (Homo sapiens) (UniProt O95633). The assay can be described thus: compounds binding follistatin-related protein 3 – biochemical, small-molecule microarray, 635 nm fluorescence, primary screen (AID 1105).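 Further: score merges emission near 667 nm and signal to noise per printed spot across three slides.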 The following applies: FSTL3 binding, higher = more signal.
For assay [9], the target named is Dickkopf-related protein 1 (Homo sapiens) (UniProt O94907). The assay can be described thus: small molecules binding DKK1 protein – biochemical, small-molecule microarray, 635 nm fluorescence scan, primary screen (AID 1106).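 Further: score merges emission near 667 nm with signal to noise over three replicate slides.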 The following applies: higher = more signal.
For assay [10], the system named is Inhibin beta A chain (activin A). The assay can be described thus: small molecules binding activin A – biochemical, small-molecule microarray, 635 nm fluorescence scan, primary screen (AID 1107).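 Further: mouse activin A protein probed at 4.33 µg/mL on printed slides; score merges bound-protein fluorescence near 667 nm with spot signal-to-noise.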 As to conditions: INHBA, higher = more signal.
The subject of assay [11] is Human papillomavirus type 1a protein E7 (residues 44-93). The assay can be described thus: small molecules binding HPV E7 44-93 – biochemical, small-molecule microarray, residues 44-93, 635 nm fluorescence, primary screen (AID 1108).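 Further: E7 fragment applied at 1 µg/mL in TBST for 1 h at 4 C; score combines spot fluorescence with its signal to noise ratio.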 As to conditions: fluorescence 635 nm, higher = more signal.
Assay [12] is described as follows: hepatitis C replication reporter changes, two-sided – Huh7 cells, luciferase reporter, HCV replication inhibitor project, primary screen (AID 1109).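 Further: huh7 hepatoma cells harbouring a luciferase neomycin HCV replicon reporter; luciferase luminescence as measure of HCV replicon replication; test concentration not given here.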 As to conditions: Huh7 HCV replicon luciferase reporter, 48 h; higher = more signal.
The target in assay [13] is Left-right determination factor 2 (Homo sapiens) (UniProt O00292). As to the kind of experiment: small molecules binding LEFTY2 protein – biochemical, small-molecule microarray, 635 nm fluorescence scan, primary screen (AID 1110). The following applies: higher = more signal.
Assay [14] has as its target Calmodulin-1 (Homo sapiens) (UniProt P0DP23). As to the kind of experiment: small molecules binding calmodulin-1 with EGTA – biochemical, small-molecule microarray, Cy5-labelled CALM1, profiling panel (AID 1111).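 Further: labelled calmodulin applied in Tris saline Tween buffer holding calcium plus EGTA and DTT.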 The following applies: Cy5-CALM1 binding fluorescence, higher = more signal.
The target is the same in assay [15]. The assay can be described thus: small molecules binding Ca-loaded calmodulin-1 – biochemical, small-molecule microarray, Cy5-labelled CALM1, plus calcium, artefact control for SMM control-protein annotation, profiling panel (AID 1112).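 Further: score merges spot fluorescence with signal to noise from triplicate slides.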 As to conditions: Cy5-CALM1 binding fluorescence, higher = more signal.
Assay [16] in a line: probe aWnt5a binding to arrayed compounds – biochemical, biotinylated probe, 635/667 nm fluorescence, primary screen (AID 1113).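 Further: score merges 667 nm fluorescence intensity with signal-to-noise per printed feature.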 The following applies: small-molecule microarray, higher = more signal.
The nature of assay [17]: probe aShh binding to arrayed compounds – biochemical, biotinylated probe, 635/667 nm fluorescence, primary screen (AID 1114).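 Further: probe is biotin-labelled aShh protein from a stem cell growth factor screen; measures binding of labelled protein to compounds printed on the slide; score merges feature fluorescence at 667 nm with signal-to-noise.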 As to conditions: small-molecule microarray, higher = more signal.
Assay [18] is described as follows: probe aNog binding to arrayed compounds – biochemical, biotinylated probe, 635/667 nm fluorescence, primary screen (AID 1115).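 Further: probe is biotinylated aNog protein used at 0.15 µg/mL for 1 h at 4 C; z-score combines 667 nm fluorescence of each spot with its signal to noise.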 The following applies: small-molecule microarray, higher = more signal.
In assay [19] the target is Torsin-1A-interacting protein 1 (Homo sapiens) (UniProt Q5JTV8). The assay can be described thus: compound microarray binding of lysate hLAP1 – cell lysate, small-molecule microarray, COS7 lysate, 635/667 nm fluorescence, primary screen (AID 1116). As to conditions: 635 nm fluorescence, higher = more signal.
For assay [20], the target named is Alpha-bungarotoxin (Bungarus multicinctus) (UniProt P60615). The assay can be described thus: compounds binding labelled alpha-BTX control protein – biochemical, small-molecule microarray, Alexa647 label, 635/667 nm fluorescence, artefact control for SMM control protein annotation, profiling panel (AID 1117). As to conditions: alpha-BTX-A647 binding fluorescence, higher = more signal.
Sequence of Alpha-bungarotoxin (Bungarus multicinctus) (P60615 whole entry, looked up): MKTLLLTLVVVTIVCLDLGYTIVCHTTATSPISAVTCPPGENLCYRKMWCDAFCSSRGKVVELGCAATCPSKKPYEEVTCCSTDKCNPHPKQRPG

Sequence of Fibroblast growth factor 10 (Homo sapiens) (O15520 whole entry, looked up): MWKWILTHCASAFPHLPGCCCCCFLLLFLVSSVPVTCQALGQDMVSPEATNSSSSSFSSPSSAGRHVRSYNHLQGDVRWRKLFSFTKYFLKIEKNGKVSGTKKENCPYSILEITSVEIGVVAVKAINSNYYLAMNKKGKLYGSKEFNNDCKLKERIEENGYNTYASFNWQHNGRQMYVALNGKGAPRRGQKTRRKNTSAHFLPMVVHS
Sequence of Follistatin-related protein 3 (Homo sapiens) (O95633 whole entry, looked up): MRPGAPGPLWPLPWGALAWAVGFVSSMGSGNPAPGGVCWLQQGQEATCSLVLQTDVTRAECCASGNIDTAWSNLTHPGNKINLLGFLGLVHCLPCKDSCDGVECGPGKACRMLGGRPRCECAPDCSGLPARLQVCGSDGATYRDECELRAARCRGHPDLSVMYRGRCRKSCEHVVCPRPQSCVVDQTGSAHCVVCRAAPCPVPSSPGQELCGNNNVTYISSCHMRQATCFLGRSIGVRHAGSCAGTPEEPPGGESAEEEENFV
Sequence of Epidermal growth factor receptor (Homo sapiens) (P00533 whole entry, looked up): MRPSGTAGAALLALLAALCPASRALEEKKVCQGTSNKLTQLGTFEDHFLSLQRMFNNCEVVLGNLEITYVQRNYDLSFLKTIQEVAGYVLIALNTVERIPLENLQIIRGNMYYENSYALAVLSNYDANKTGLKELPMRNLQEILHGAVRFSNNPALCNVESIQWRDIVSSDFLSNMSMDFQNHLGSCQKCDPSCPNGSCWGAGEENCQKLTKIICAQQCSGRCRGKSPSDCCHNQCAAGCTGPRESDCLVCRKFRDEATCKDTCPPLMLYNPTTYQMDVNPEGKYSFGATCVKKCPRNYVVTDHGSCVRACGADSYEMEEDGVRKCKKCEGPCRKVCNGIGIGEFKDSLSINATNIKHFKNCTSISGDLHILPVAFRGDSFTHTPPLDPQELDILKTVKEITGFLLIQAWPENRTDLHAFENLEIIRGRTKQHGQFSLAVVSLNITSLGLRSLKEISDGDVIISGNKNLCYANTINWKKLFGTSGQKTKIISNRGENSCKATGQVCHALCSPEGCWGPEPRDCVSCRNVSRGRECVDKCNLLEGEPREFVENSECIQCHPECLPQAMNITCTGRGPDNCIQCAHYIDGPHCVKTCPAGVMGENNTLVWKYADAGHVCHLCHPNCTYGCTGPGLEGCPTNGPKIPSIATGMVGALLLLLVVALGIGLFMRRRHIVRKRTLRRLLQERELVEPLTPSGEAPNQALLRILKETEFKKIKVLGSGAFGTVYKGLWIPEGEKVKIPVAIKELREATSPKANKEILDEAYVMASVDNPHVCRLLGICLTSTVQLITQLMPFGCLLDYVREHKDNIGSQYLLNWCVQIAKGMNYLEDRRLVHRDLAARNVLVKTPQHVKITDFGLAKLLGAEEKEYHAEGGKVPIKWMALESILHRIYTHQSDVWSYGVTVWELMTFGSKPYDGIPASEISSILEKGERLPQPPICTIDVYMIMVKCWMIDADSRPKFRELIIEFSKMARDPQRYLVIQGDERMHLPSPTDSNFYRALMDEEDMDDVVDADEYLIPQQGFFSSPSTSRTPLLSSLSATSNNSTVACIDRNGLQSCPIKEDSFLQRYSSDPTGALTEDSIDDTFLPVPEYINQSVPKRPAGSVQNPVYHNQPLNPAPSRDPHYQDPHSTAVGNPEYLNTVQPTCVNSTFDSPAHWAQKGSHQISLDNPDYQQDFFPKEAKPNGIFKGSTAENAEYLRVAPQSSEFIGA
Sequence of Dickkopf-related protein 1 (Homo sapiens) (O94907 whole entry, looked up): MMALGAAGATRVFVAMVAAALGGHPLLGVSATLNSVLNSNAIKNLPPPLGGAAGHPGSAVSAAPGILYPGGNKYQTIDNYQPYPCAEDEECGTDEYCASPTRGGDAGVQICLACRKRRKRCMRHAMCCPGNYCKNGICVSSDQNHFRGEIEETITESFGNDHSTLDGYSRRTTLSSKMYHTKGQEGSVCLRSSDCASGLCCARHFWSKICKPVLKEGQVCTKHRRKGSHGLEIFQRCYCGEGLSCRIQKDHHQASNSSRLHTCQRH
Sequence of Left-right determination factor 2 (Homo sapiens) (O00292 whole entry, looked up): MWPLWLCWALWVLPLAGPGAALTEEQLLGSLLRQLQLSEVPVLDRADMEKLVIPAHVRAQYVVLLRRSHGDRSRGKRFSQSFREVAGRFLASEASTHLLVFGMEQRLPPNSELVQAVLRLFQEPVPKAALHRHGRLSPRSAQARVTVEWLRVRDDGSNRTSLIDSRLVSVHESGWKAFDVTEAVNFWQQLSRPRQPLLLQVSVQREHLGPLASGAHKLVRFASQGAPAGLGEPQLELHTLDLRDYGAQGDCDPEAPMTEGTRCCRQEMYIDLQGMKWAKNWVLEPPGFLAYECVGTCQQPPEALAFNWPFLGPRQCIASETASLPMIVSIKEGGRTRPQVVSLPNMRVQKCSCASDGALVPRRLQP
Sequence of Torsin-1A-interacting protein 1 (Homo sapiens) (Q5JTV8 whole entry, looked up): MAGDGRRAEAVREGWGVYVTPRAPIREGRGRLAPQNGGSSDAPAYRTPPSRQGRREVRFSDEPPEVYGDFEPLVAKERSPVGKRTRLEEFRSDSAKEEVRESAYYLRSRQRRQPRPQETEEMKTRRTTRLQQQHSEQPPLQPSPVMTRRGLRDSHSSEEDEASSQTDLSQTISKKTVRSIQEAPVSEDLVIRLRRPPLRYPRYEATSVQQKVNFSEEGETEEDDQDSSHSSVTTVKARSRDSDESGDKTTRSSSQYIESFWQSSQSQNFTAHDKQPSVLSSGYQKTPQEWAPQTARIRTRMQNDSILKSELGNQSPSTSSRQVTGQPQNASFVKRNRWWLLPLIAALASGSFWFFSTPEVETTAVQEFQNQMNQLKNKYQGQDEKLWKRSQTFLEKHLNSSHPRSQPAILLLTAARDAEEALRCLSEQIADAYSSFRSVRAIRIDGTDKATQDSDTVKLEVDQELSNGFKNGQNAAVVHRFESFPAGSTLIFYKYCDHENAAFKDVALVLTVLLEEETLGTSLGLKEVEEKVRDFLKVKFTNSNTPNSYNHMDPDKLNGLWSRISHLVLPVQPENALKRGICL

In the case of `[N-]=[N+]=NCc1ccccc1[C@H]1OC(c2ccc(OCCCO)cc2)=N[C@@]1(CCS(=O)(=O)c1ccccc1)C(=O)N1CCOCC1`, the composite z-score came out at 1.26 in assay [1]; 1.19 in assay [2]; 1.31 in assay [3]; 1.17 in [5]; 0.239 in assay [6]; 0.267 in assay [7]. For the same molecule, the composite z-score was 1.13 in assay [8]; -0.0445 in assay [9]; 1 in assay [10]; 1.44 in [11]; 0.402 in [13]; 2.58 in assay [14]. Besides, the composite z-score amounted to 0.786 in assay [15]; 0.242 in assay [16]; 0.356 in assay [17]; 2.25 in assay [18]; 3.34 in [19]; 2.59 in [20]. In addition, the results for the z-score in assay [4] and in assay [12] were -0.0598 (inactive) and -1.27, respectively.
In the case of `COc1cc2c(cc1OC)CN(C(=O)[C@@H]1[C@H]3C(=O)O[C@H](c4ccccc4)[C@H](c4ccccc4)N3[C@H](c3ccccc3OCCO)[C@@]13C(=O)Nc1ccc(C#CCNC(N)=O)cc13)CC2`, the composite z-score in assay [1] was found to be 1.58; in [2], 0.0627; in assay [3], 0.281; in [5], 0.518; in assay [6], 1.08; in assay [7] it was 0.245. Further, the composite z-score in [8] came out at 0.445; in assay [9], 0.208; in assay [10], 0.922; in [11], 0.644; in assay [13], 0.17; in [14] it was 1.36. Moreover, the composite z-score amounted to 0.478 in assay [15]; 0.0744 in assay [16]; 0.155 in assay [17]; 1.12 in assay [18]; 1.29 in [19]; 1.9 in [20]. In addition, the results for the z-score in [4] and in assay [12] were 0.095 (inactive) and -1.01, respectively.
As to `C=C(CCCC)C(=O)CC[C@H](OC(=O)c1cccnc1)c1cccc(OCCO)c1`, the composite z-score in assay [1] was 0.681; in assay [2] it was -0.298; in assay [3], 0.165; in assay [5], 0.309; in assay [6], -0.208; in assay [7], -0.502. Also, the composite z-score in assay [8] was -0.688; in assay [9] it was -0.219; in assay [10] it was 1.29; in [11] it was 0.343; in assay [13] it was 0.0112; in [14], -0.538. Besides, the composite z-score in [15] is -0.993; in assay [16], -0.0107; in [17] it was -0.0035; in assay [18], -0.356; in [19], 0.479; in assay [20] it was -0.0331. Besides, the z-score was 4.13 (inactive) in assay [4] and -3.04 in assay [12].
For `CCCN1C(=O)[C@@]2(CCC(=O)OC(C)(C)C)N=C(c3ccc(OCCCO)cc3)O[C@H]2c2ccccc21`, the composite z-score in assay [1] was 0.902; in assay [2] it was -0.243; in [3], 0.713; in assay [5] it was 0.9; in assay [6], 1.22; in assay [7], 0.246. Besides, the composite z-score in assay [8] is 0.874; in [9] it was 0.242; in assay [10], 1.03; in assay [11] it was 1.11; in assay [13] it was 0.163; in [14], 0.786. In addition, the composite z-score is -0.38 in assay [15]; 0.0044 in assay [16]; -0.0866 in [17]; -0.0875 in [18]; 0.816 in assay [19]; 0.285 in assay [20]. For the same molecule, the z-score was 0.478 (inactive) in assay [4] and -2.75 in assay [12].
Turning to `COc1cc2c(cc1O)C(C)N(Cc1cccc(OC(F)(F)F)c1)CC2` (stereo not given), the composite z-score is 1.7 in assay [1]; 0.0376 in [2]; 0.23 in [3]; 1.24 in assay [5]; 0.219 in [6]; -0.425 in assay [7]. For the same molecule, the composite z-score in assay [8] was 0.514; in assay [9], 0.188; in [10], 0.902; in assay [11], 1.37; in assay [13], -0.442; in assay [14], 0.854. In addition, the composite z-score is 0.938 in assay [15]; -0.0445 in assay [16]; 0.0326 in [17]; 0.582 in [18]; 1.67 in assay [19]; 0.514 in assay [20]. Moreover, the z-score in assay [4] is -0.0689 (inactive); in [12], -0.815.
Turning to `COCCOC(=O)N1C(=O)[C@@]2(c3cc(C#Cc4ccc(OC)cc4)ccc31)[C@H](C(=O)N1CCN(c3ncccn3)CC1)[C@H]1C(=O)O[C@H](c3ccccc3)[C@H](c3ccccc3)N1[C@@H]2c1ccc(O)cc1`, the composite z-score is -0.12 in assay [1]; -0.138 in assay [2]; 0.0953 in assay [3]; -0.0132 in assay [5]; -0.0617 in assay [6]; -0.026 in [7]. Moreover, the composite z-score in assay [8] is 0.246; in assay [9], 0.37; in assay [10], -0.0611; in assay [11], 0.519; in [13], 0.0473; in [14], 0.958. The composite z-score in assay [15] is 0.217; in assay [16], -0.207; in [17] it was -0.138; in [18] it was -0.366; in [19], 0.135; in [20], 0.107. The results for the z-score in assay [4] and in [12] were -0.772 (inactive) and -1.39, respectively.
